The supplement of paper PMC6555819

Columns and labels:
Experiment in all cases: PBM binding z-score (relative to random genomic background probes); higher = stronger binding; sequences stand for … in GC…GCGATTGACAGCGTAGAATGAAGG
[1] = system: FXR:RXRa (NR concentration 270 nM, RXRa partner concentration 90 nM)
In short: (§1)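 Probes were double-stranded and carried 34-nt variable regions with direct-repeat seeds, single-nucleotide variants, half-site ablations and random human genomic background sequences, printed on custom Agilent 4×180K protein-binding microarrays. Arrays were incubated 1 h with ligand-free nuclear receptor dimers in PBS pH 7.4, 2% milk, 0.02% Triton X-100, 1 mM DTT, 0.2 mg/mL BSA and 0.4 mg/ml salmon testes DNA. Antibodies against each partner (one per run) detected binding, and scanned fluorescence was regression-normalized. Binding z-scores use the random background probes as reference.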

[2] = system: LXRa:RXRa (NR concentration 270 nM, RXRa partner concentration 90 nM)
In short: as §1

[3] = system: LXRa homodimer (NR concentration 270 nM)
In short: as §1

[4] = system: LXRb homodimer (NR concentration 270 nM)
In short: as §1

[5] = system: PPARg:RXRa 270nM:90nM, anti-RXR (NR concentration 270 nM, RXRa partner concentration 90 nM)
In short: as §1

[6] = system: PPARg:RXRa 30nM:10nM, anti-RXR (NR concentration 30 nM, RXRa partner concentration 10 nM)
In short: as §1

[7] = system: PPARg:RXRa 90nM:30nM, anti-RXR (NR concentration 90 nM, RXRa partner concentration 30 nM)
In short: as §1

[8] = system: PPARg:RXRa DBDmut IVT, anti-RXR (DBD mutation: RXRa K156A/R161A, NR concentration 270 nM, RXRa partner concentration 90 nM)
In short: as §1

[9] = system: PPARa:RXRa (NR concentration 270 nM, RXRa partner concentration 90 nM)
In short: as §1

[10] = system: PPARg:RXRa (NR concentration 180 nM, RXRa partner concentration 90 nM)
In short: as §1

Row | Sequence | PBM binding z-score [1] | PBM binding z-score [2] | PBM binding z-score [3] | PBM binding z-score [4] | PBM binding z-score [5] | PBM binding z-score [6] | PBM binding z-score [7] | PBM binding z-score [8] | PBM binding z-score [9] | PBM binding z-score [10]
1 | CCTGCTAGGTCAAAGGTCAGCTAAAGCAGCTCGC | 7.56 | 6.38 | 2.52 | 1.05 | 10.2 | 11.3 | 12.6 | 5.89 | – | –
2 | TTGCCTAGGTCATTGGGCCAGTATAGTACGCATC | 4.6 | – | 0.781 | 0.088 | 3.63 | 1 | 2.47 | 2.65 | 3.86 | 3.36
3 | ATCAAAAGGTCGAGGTGAGTATAGAGAAAGGGAA | 4.62 | 4.01 | 0.533 | 1.32 | 3.94 | 1.51 | 2.81 | 0.945 | 4.75 | 3.37
4 | CCTTACGGGTTACTCCAGGTTATAGCATCGGAGT | 2.01 | – | 5.38 | -0.167 | 0.711 | -0.136 | 0.413 | 0.986 | 1.45 | 0.504
5 | TATACAAGGTCAAAGGCCAGAGTACGAATGTCGA | 7.51 | – | 6.08 | 4.21 | 7.39 | 5.48 | 7.66 | 2.91 | 6.24 | 8.52
6 | TCGTGTAGGTTACGGGGGCATTCAGGGATGAAGA | 3.84 | 3.76 | 1.21 | – | 6.17 | 4.82 | 5.8 | 5.22 | 4.58 | 6.02
7 | CAAACTAGTTCAAGAGGTCAAAGTCCGCTTCCCG | 5.96 | – | 8.11 | 2.39 | 5.47 | 2.85 | 4.8 | 2.43 | 5.38 | 3.84
8 | ACTCGGATGACAAAGGTCAGAGCTACGCCAGTGA | 3.55 | – | 1.58 | 0.503 | 5.37 | 3.76 | 5.58 | 0.169 | 4.38 | 4.68
9 | ATATGTAGGTTAAAGGTCATTCAGGTTGGTTCGC | 7.3 | 6.58 | 6.86 | 2.72 | 11 | 13.3 | 13.6 | 8.31 | – | –
10 | CTATGTAGGTTACGGGGGTCATTCAGTTTGAAAG | 5.4 | 5.54 | 2.93 | – | 7.81 | 5.47 | 7.92 | 7.41 | – | 9.31
11 | CGTCCAAGGTCTAGGTCAGTGAAAGAGACTCGAA | 0.449 | 0.249 | -0.0366 | -0.741 | 0.357 | -0.506 | -0.014 | 0.895 | – | -0.0446
12 | CGTCCAAGGTCATAGGAGGTCAATGAAGACAGAT | 7.84 | 7.73 | 6.78 | 1.44 | 6.13 | 2.88 | 5.04 | 3 | – | 5.9
13 | ATCGAAAGGTCTAAGGTGAGTATACCCACCCGAA | 0.614 | – | -0.103 | -0.0723 | 2.08 | 0.802 | 1.56 | -0.401 | 1.52 | 1.52
14 | CTATGTGGGTTAAGGGGGTCATTCAGTTTGAAAG | 5.61 | 5.47 | 3.82 | – | 7.71 | 5.51 | 7.71 | 7.57 | – | 8.76
15 | ACTTACGGGTCAACGAGGTCATAGCACGCGTATA | 7.21 | 6.34 | 3.72 | 1.13 | 6.81 | 3.78 | 5.73 | 4.12 | – | 6.76
16 | AATACAAGGTCATCGTAGGCCAGAGTACGCACAG | 7.64 | – | 6.1 | 3.33 | 5.94 | 2.73 | 5.04 | 3.93 | 5.75 | 6.55
17 | CCGACGGGGGCAAAGGTTACCATACTCAGTACGA | 5.52 | 5.02 | 0.667 | 5.6 | 9.24 | 8.76 | 10.4 | 2.71 | 6.41 | 10
18 | CGAACTAGGTCATTGACAGGACAATGAATAGTAA | 4.51 | – | 0.605 | -0.0587 | 6.6 | 3.9 | 5.84 | 8.11 | 5.06 | 7.97
19 | ATATGTAGTTTATCGGGTCATTCAGTTTGCGCAT | 2.53 | – | 3.41 | 0.952 | 2.34 | 0.761 | 1.64 | 2.99 | 3.2 | 1.86
20 | TCTAGTTGGTCAAAGGTCACGCACTCGAAATGCG | 6.9 | 6.16 | 4.78 | 1.9 | 10.2 | 12.6 | 12.2 | 3.84 | – | 12
21 | ATATGTAGGATAGCTGGGGTCATTCAGACTAGGC | 3.09 | – | 1.63 | 1.33 | 3.01 | 1.01 | 2.38 | 3.17 | 4.6 | 2.42
22 | CCGAATAGGTTACGAGGGGGCATTCAGTGCGAAT | 3.52 | 7.98 | 2.43 | – | 3.71 | 2 | 2.62 | 2.73 | 3.85 | 2.08
23 | TCTCGGAGGAAACGAAAGGTCAGAGCTCGACATC | 1.86 | – | 2.91 | -0.0498 | 3.9 | 2.92 | 3.77 | 1.21 | 3.66 | 1.74
24 | ATATGTAGGTTGGGGTCATTCAGAAAGTAGGGAA | 5.99 | 5.41 | 2.32 | 4.74 | 6.09 | 3.16 | 5.4 | 3.81 | – | 7.05
25 | TCGAGTAGGTCACGGGGGCATTCAGGGATGAAGA | 6.7 | 5.3 | 1.07 | – | 7.99 | 5.9 | 7.7 | 6.73 | 6.09 | 9.41
26 | AGAATGAGGTTACTAAAGATCAGGGAAACGCTTG | 1.18 | – | 0.111 | 0.0247 | 1.58 | 0.706 | 1.07 | 3.7 | 2.5 | 1.81
